Experimental data from article PMC7862700, “An all-to-all approach to the identification of sequence-specific readers for epigenetic DNA modifications on cytosine”.

Assays:
Experiment in all cases: DAPPL (digital affinity profiling via proximity ligation, sequencing); 10 mM Tris-HCl pH 7.5, 50 mM NaCl, 1 mM DTT, 4% glycerol, room temperature, 30 min; GST-TFs on glutathione beads, 16-mer random dsDNA library, 0.1% formaldehyde crosslink after washing; high values mean tight binding
Conditions in all cases: protein: recombinant; tags: N-terminal GST; dsDNA, one strand shown
FLI1 = molecular target: T1, FLI1 (Homo sapiens, UniProt Q01543 1-452)
T1 sequence: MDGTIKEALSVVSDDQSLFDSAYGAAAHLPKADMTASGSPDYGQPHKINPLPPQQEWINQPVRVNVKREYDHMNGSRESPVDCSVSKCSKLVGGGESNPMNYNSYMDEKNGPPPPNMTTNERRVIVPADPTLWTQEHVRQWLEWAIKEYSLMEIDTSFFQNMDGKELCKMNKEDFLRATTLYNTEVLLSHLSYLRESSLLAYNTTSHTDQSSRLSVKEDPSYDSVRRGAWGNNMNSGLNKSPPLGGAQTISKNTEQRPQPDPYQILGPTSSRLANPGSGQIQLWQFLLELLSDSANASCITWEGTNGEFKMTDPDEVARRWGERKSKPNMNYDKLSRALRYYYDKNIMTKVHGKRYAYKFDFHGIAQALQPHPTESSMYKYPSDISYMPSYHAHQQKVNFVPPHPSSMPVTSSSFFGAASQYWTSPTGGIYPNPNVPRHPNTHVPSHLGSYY
Summary of the method: (§1)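 Human transcription factors were made in yeast as GST fusions, captured on glutathione beads and barcoded with DNA. With a tag-only sample included, the pool was incubated with 200 nmole of a random double-stranded 16-mer DNA library in Tris/NaCl/DTT/glycerol buffer at room temperature for 30 min, then crosslinked with 0.1% formaldehyde after washing, ligated by proximity, amplified and sequenced. For binding signal, each hexamer's read frequency for a factor is divided by its frequency for the tag-only sample.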

ELK1 = molecular target: T2, ELK1 (Homo sapiens, UniProt P19419 1-428)
T2 sequence: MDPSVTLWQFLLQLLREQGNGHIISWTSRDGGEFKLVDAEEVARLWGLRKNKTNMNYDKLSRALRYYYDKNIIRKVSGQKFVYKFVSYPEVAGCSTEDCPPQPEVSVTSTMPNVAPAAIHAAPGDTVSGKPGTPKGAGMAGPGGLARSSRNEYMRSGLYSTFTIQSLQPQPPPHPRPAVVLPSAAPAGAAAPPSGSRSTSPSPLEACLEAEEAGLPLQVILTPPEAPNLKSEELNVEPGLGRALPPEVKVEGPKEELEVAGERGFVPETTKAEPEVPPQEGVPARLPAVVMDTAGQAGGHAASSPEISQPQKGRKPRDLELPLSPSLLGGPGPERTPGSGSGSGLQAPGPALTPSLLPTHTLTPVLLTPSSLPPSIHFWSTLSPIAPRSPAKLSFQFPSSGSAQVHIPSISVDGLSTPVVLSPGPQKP
Summary of the method: as §1

GABPA = molecular target: T3, GABPA (Homo sapiens, UniProt Q06546 1-454)
T3 sequence: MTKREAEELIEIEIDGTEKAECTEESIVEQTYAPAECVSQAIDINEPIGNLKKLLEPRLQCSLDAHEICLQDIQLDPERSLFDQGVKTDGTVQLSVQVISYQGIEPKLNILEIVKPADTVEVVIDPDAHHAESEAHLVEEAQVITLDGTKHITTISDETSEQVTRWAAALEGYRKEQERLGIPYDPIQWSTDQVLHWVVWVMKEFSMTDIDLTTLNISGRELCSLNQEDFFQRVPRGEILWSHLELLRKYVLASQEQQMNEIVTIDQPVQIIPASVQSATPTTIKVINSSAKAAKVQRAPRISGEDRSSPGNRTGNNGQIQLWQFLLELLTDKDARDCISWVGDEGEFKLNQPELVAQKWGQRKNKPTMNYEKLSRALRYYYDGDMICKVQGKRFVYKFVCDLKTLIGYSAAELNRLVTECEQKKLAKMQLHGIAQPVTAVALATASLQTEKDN
Summary of the method: as §1

ERG = molecular target: T4, ERG (Homo sapiens, UniProt P11308 1-479)
T4 sequence: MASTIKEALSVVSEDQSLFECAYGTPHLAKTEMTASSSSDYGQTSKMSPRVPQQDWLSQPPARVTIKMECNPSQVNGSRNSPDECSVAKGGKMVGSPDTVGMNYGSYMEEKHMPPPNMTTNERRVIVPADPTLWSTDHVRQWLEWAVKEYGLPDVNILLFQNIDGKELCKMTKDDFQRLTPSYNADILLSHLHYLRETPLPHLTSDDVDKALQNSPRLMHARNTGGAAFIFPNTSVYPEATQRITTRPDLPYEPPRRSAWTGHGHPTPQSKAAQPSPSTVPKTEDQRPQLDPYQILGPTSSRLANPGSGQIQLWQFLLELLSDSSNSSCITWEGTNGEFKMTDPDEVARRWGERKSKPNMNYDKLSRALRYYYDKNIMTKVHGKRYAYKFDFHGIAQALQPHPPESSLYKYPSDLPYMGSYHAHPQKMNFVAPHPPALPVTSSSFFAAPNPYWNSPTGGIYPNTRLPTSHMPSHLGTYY
Summary of the method: as §1

ELF1 = ELF1 (Homo sapiens, UniProt P32519 1-619)
Sequence of ELF1 (P32519 whole entry): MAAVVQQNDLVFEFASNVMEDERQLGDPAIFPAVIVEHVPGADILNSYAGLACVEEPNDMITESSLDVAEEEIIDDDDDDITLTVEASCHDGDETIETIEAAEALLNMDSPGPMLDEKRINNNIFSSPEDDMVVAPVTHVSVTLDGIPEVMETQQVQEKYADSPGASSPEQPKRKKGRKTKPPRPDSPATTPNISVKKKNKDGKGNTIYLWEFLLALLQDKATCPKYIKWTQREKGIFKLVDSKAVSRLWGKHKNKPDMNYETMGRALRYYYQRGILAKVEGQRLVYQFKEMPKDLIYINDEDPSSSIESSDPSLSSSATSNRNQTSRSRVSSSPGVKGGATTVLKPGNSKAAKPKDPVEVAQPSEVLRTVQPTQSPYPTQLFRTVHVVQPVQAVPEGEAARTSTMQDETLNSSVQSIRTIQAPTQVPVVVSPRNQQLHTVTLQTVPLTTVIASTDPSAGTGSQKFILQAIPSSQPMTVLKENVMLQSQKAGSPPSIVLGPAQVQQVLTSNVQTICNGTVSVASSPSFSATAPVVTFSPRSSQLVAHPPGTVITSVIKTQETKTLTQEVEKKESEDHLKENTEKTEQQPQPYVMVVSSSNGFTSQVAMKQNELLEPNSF
Summary of the method: as §1

EHF = molecular target: T5, EHF (Homo sapiens, UniProt Q9NZC4 1-300)
T5 sequence: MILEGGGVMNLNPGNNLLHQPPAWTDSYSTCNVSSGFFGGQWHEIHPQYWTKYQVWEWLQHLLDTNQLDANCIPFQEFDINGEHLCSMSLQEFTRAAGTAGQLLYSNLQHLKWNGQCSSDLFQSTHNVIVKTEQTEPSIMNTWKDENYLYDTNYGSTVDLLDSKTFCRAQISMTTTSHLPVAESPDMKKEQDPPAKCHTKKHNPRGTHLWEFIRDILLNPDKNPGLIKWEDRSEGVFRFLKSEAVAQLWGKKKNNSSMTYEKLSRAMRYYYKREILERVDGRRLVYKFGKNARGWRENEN
Summary of the method: as §1

SPI1 = SPI1 (Homo sapiens, UniProt P17947 1-270)
Summary of the method: as §1

SPIB = SPIB (Homo sapiens, UniProt Q01892 1-262)
Sequence of SPIB (Q01892 whole entry): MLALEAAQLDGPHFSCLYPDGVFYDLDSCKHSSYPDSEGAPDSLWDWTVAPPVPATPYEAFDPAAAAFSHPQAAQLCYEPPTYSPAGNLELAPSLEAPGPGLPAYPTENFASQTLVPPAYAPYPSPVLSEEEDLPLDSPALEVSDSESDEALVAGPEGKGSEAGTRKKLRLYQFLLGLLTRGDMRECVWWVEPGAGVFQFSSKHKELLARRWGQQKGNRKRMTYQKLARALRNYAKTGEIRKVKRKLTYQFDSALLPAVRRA
Summary of the method: as §1

ELK3 = molecular target: T6, ELK3 (Homo sapiens, UniProt P41970 1-407)
T6 sequence: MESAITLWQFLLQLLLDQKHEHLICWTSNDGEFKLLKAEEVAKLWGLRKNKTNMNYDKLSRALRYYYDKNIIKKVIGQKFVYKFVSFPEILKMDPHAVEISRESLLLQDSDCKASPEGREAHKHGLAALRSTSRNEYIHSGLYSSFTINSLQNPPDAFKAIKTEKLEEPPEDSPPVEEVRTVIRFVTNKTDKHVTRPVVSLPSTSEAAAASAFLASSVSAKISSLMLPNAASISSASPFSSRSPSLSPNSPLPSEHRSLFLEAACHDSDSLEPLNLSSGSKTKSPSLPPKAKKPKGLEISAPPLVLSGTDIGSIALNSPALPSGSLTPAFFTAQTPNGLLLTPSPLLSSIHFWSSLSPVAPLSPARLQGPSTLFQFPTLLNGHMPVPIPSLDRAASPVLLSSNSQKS
Summary of the method: as §1

Sequence: GTTTAC
- binding signal (FLI1): 1.21 fold enrichment (6-mer frequency, TF over GST control)
- binding signal (ELK1): 1.13 fold enrichment (6-mer frequency, TF over GST control)
- binding signal (GABPA): 1.19 fold enrichment (6-mer frequency, TF over GST control)
- binding signal (ERG): 1.12 fold enrichment (6-mer frequency, TF over GST control)
- binding signal (ELF1): 1.08 fold enrichment (6-mer frequency, TF over GST control)
- binding signal (EHF): 1.14 fold enrichment (6-mer frequency, TF over GST control)
- binding signal (SPI1): 1.13 fold enrichment (6-mer frequency, TF over GST control)
- binding signal (SPIB): 1.09 fold enrichment (6-mer frequency, TF over GST control)
- binding signal (ELK3): 1.03 fold enrichment (6-mer frequency, TF over GST control)

Sequence: GATGCC
- binding signal (FLI1): 1.45 fold enrichment (6-mer frequency, TF over GST control)
- binding signal (ELK1): 1.36 fold enrichment (6-mer frequency, TF over GST control)
- binding signal (GABPA): 1.38 fold enrichment (6-mer frequency, TF over GST control)
- binding signal (ERG): 1.41 fold enrichment (6-mer frequency, TF over GST control)
- binding signal (ELF1): 1.32 fold enrichment (6-mer frequency, TF over GST control)
- binding signal (EHF): 1.41 fold enrichment (6-mer frequency, TF over GST control)
- binding signal (SPI1): 1.35 fold enrichment (6-mer frequency, TF over GST control)
- binding signal (SPIB): 1.26 fold enrichment (6-mer frequency, TF over GST control)
- binding signal (ELK3): 1.38 fold enrichment (6-mer frequency, TF over GST control)

Sequence: CCCTCC
- binding signal (FLI1): 1.37 fold enrichment (6-mer frequency, TF over GST control)
- binding signal (ELK1): 1.54 fold enrichment (6-mer frequency, TF over GST control)
- binding signal (GABPA): 1.5 fold enrichment (6-mer frequency, TF over GST control)
- binding signal (ERG): 1.41 fold enrichment (6-mer frequency, TF over GST control)
- binding signal (ELF1): 1.49 fold enrichment (6-mer frequency, TF over GST control)
- binding signal (EHF): 1.37 fold enrichment (6-mer frequency, TF over GST control)
- binding signal (SPI1): 1.35 fold enrichment (6-mer frequency, TF over GST control)
- binding signal (SPIB): 1.39 fold enrichment (6-mer frequency, TF over GST control)
- binding signal (ELK3): 1.37 fold enrichment (6-mer frequency, TF over GST control)

Sequence: GCCTCC
- binding signal (FLI1): 1.29 fold enrichment (6-mer frequency, TF over GST control)
- binding signal (ELK1): 1.34 fold enrichment (6-mer frequency, TF over GST control)
- binding signal (GABPA): 1.23 fold enrichment (6-mer frequency, TF over GST control)
- binding signal (ERG): 1.33 fold enrichment (6-mer frequency, TF over GST control)
- binding signal (ELF1): 1.27 fold enrichment (6-mer frequency, TF over GST control)
- binding signal (EHF): 1.31 fold enrichment (6-mer frequency, TF over GST control)
- binding signal (SPI1): 1.38 fold enrichment (6-mer frequency, TF over GST control)
- binding signal (SPIB): 1.29 fold enrichment (6-mer frequency, TF over GST control)
- binding signal (ELK3): 1.33 fold enrichment (6-mer frequency, TF over GST control)

Sequence: ATCCAA
- binding signal (FLI1): 1.15 fold enrichment (6-mer frequency, TF over GST control)
- binding signal (ELK1): 1.19 fold enrichment (6-mer frequency, TF over GST control)
- binding signal (GABPA): 1.18 fold enrichment (6-mer frequency, TF over GST control)
- binding signal (ERG): 1.09 fold enrichment (6-mer frequency, TF over GST control)
- binding signal (ELF1): 1.2 fold enrichment (6-mer frequency, TF over GST control)
- binding signal (EHF): 1.1 fold enrichment (6-mer frequency, TF over GST control)
- binding signal (SPI1): 1.11 fold enrichment (6-mer frequency, TF over GST control)
- binding signal (SPIB): 1.22 fold enrichment (6-mer frequency, TF over GST control)
- binding signal (ELK3): 1.14 fold enrichment (6-mer frequency, TF over GST control)

Sequence: GAATTG
- binding signal (FLI1): 1.15 fold enrichment (6-mer frequency, TF over GST control)
- binding signal (ELK1): 1.12 fold enrichment (6-mer frequency, TF over GST control)
- binding signal (GABPA): 1.09 fold enrichment (6-mer frequency, TF over GST control)
- binding signal (ERG): 1.1 fold enrichment (6-mer frequency, TF over GST control)
- binding signal (ELF1): 1.11 fold enrichment (6-mer frequency, TF over GST control)
- binding signal (EHF): 1.12 fold enrichment (6-mer frequency, TF over GST control)
- binding signal (SPI1): 1.17 fold enrichment (6-mer frequency, TF over GST control)
- binding signal (SPIB): 1.21 fold enrichment (6-mer frequency, TF over GST control)
- binding signal (ELK3): 1.21 fold enrichment (6-mer frequency, TF over GST control)

Sequence: TCAAAG
- binding signal (FLI1): 1.08 fold enrichment (6-mer frequency, TF over GST control)
- binding signal (ELK1): 1.01 fold enrichment (6-mer frequency, TF over GST control)
- binding signal (GABPA): 1.13 fold enrichment (6-mer frequency, TF over GST control)
- binding signal (ERG): 1.09 fold enrichment (6-mer frequency, TF over GST control)
- binding signal (ELF1): 1.19 fold enrichment (6-mer frequency, TF over GST control)
- binding signal (EHF): 1.02 fold enrichment (6-mer frequency, TF over GST control)
- binding signal (SPI1): 1.1 fold enrichment (6-mer frequency, TF over GST control)
- binding signal (SPIB): 1.11 fold enrichment (6-mer frequency, TF over GST control)
- binding signal (ELK3): 1.15 fold enrichment (6-mer frequency, TF over GST control)
